Assay outcomes from PubChem.
Only some compounds are listed: those with a hit (about 11% of all), similar ones and a draw of the others.
Pf growth 96h: Primary qHTS for delayed death inhibitors of the malarial parasite plastid, 96 hour incubation. P. falciparum luciferase reporter growth, 96 h. Potency, µM (top dose mostly 28.7 µM), inactives show at the top dose activity change, negative = inhibition, usual class: inhibitors. 320,000 compounds, 6.9% hits
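Compounds incubated with erythrocytes infected by luciferase-expressing P. falciparum (2% hematocrit, 0.05% parasitemia final) for 96 hours, 37 C in 5% CO2. Growth inhibition scored as decreased luciferase luminescence.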
AmpC no deterg: qHTS Inhibitors of AmpC Beta-Lactamase (assay without detergent); P00811; AmpC nitrocefin hydrolysis, absorbance 480 nm, 0.0001% Triton; Potency, µM (top dose mostly 57.1 µM), inactives show top-dose activity change, negative = inhibition, most hits filed as inhibitors; 330,000 compounds, 0.52% hits; AID 485341, 2010;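 also: plate controls were no compound for no effect and no enzyme for full effect; nearly all actives have a fitted effect of over 20% in size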
Target sequence (P00811 whole entry, looked up): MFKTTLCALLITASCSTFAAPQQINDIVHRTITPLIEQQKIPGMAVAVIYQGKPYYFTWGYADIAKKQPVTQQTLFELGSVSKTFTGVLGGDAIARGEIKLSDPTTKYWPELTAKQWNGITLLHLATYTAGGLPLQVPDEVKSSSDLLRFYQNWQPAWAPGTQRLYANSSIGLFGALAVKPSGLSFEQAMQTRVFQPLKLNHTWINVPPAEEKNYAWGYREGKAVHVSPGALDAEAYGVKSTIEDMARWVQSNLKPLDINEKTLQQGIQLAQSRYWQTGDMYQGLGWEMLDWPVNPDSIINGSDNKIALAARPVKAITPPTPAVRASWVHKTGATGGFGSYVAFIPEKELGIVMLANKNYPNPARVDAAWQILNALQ
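20 mM phosphate pH 7.0 + 0.01% (detergent screen) or 0.0001% Triton X-100; 5.3 nM AmpC reagent; cpd preinc 15 min RT; nitrocefin (800 uM stock) to start; A480 q20 s × 4 min; Activity was normalised to no-enzyme and no-compound control wells.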
AMA1 RON2 block: qHTS for Inhibitors of AMA1-RON; Towards Development of Antimalarial Drug Lead: Primary Screen | AlphaScreen AMA1-biotinylated RON2 peptide binding | Potency, µM (series often up to 58.2 µM), without a hit: top-dose activity change, negative = inhibition, usual class: inhibitors | 360,000 compounds, 0.2% hits | AID 720542, 2013;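 also: 0% = vehicle wells and -100% = peptide control; nearly all actives have a fitted effect of over 45% in size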
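AMA1 (3D7) with his tag at 25 nM final met compounds first, then biotinylated RON2 peptide at 25 nM; detection used donor plus acceptor beads, 10 µg/mL apiece, read by AlphaScreen after 30 min at room temperature.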
AmpC detergent: qHTS Inhibitors of AmpC Beta-Lactamase (assay with detergent). P00811. AmpC hydrolysis of nitrocefin, absorbance 480 nm, 0.01% Triton. 370,000 compounds, 0.041% hits. Potency, µM (top dose mostly 114 µM), without a hit: at the highest dose activity change, negative = inhibition, hits mostly inhibitors;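 also: 0% = no-compound wells and -100% = no-enzyme wells; nearly all actives have a fitted effect of over 25% in size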
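AmpC (5.3 nM in the dispensed reagent) in 20 mM phosphate pH 7.0 with 0.01% (detergent screen) or 0.0001% Triton X-100 was preincubated with compounds for 15 min at room temperature. Nitrocefin was then added from an 800 uM solution, and hydrolysis was followed at 480 nm.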
HCV inhibitor: qHTS Assay for Inhibitors of Hepatitis C Virus (HCV); Huh7.5.1 HCVcc-Cre infection, luciferase reporter, 44 h; Potency, µM (series often up to 41.8 µM), inactives show at the highest dose activity change, negative = inhibition, hits mostly inhibitors; 340,000 compounds, 3.4% hits; AID 651820, 2012
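HCVcc-Cre virus at an moi near 0.5 was added right after compound to cells cultured 4 h from seeding (1,000 cells/well). Luciferase activity was determined 44 h later, 15 min after substrate addition at RT.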
Pf growth 48h: Primary qHTS for delayed death inhibitors of the malarial parasite plastid, 48 hour incubation; Potency, µM (series often up to 28.7 µM), for the others: at the highest dose activity change, negative = inhibition, usual class: inhibitors; 310,000 compounds, 5.9% hits; AID 504832, 2011; P. falciparum luciferase growth in erythrocytes, 48 h
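First compound was added to culture medium, then infected red cells at 0.1% parasitemia and 2% hematocrit (final). After incubation at 37 C under 5% CO2, luciferase detection reagent was dispensed and light output recorded.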
An asterisk follows results filed as active; ? = inconclusive; · = not tested or not shown; [ ] = another dose, or the depositor's remark. Calls follow the shape of the dose curve; as a rule, active = well fitted curve in the direction sought with a large enough effect; inconclusive = small, poorly fitted or top-dose-only effect, or another doubt; inactive = no such curve, though single readings can be large; an effect the other way counts as inactive or inconclusive. Unless noted, % is scaled to controls: 0 for no effect and ±100 for the full control effect; potency is read from the fitted curve at half-maximal effect.

SMILES | Pf growth 96h | AmpC no deterg | AMA1 RON2 block | AmpC detergent | HCV inhibitor | Pf growth 48h
CCOC(=O)C1CCCN(c2c(C(=O)c3ccccc3)cnc3ccc(F)cc23)C1 (stereo not drawn) | · | · | · | 30% | · | ·
COc1c(N2CCN[C@H](C)C2)c(F)cc2c(=O)c(C(=O)O)cn(C3CC3)c12 | ? | -1% | -1% | ? | 14% | ?
O=C1C(Cl)=C(Nc2ccc3cn[nH]c3c2)C(=O)c2ccccc21 | 8.3µM* | -38% | -17% | -3% | 4µM* | 12µM*
COc1ccc(CCNC(=O)CCCn2c(=O)c3cccn3c3cccnc32)c(OC)c1 | 10µM* | -14% | -4% | -8% | ? | ?
COc1ccc(-c2nc(CSCC(=O)NC3CCCc4ccccc43)c(C)o2)cc1OC (stereo not drawn) | 8.3µM* | 118% | -9% | -2% | ? | ·
COc1cccc(-c2cc(C(=O)N3CCN(c4ncccn4)CC3)c3ccccc3n2)c1 | -23% | 78% | -4% | ? | ? | ?
CN(Cc1cn(C)nc1-c1cccc(Cl)c1)CC1CCCCO1 (stereo not drawn) | 10µM* | 0% | -13% | -7% | 4% | 6%
COc1ccc(Oc2nc(C)cc(C)c2S(C)(=O)=O)cc1 | 62% | -33% | -6% | 3% | 21% | 11%
COc1ccc(-c2cn3c(n2)sc2cc(C(=O)NCCC4=CCCCC4)ccc23)cc1 | · | · | · | 12% | · | ·
O=c1c(Cl)c2oc3ccccc3nc-2c2ccccc12 | -8% | -26% | -12% | 3% | ? | 13µM*
CCOC(=O)N1CCN(C(=O)c2oc3ccc(S(=O)(=O)N(CC)CC)cc3c2C)CC1 | -10% | 124% | 5% | -5% | -8% | 5.2µM*
CCCc1nn2c(=O)cc(COC(=O)c3ccccc3NC(=O)c3ccc(OCC)cc3)nc2s1 | · | · | · | 1% | · | ·
Cc1ccccc1-n1c(=O)cc(NCC2CCCO2)[nH]c1=O (stereo not drawn) | 6.6µM* | -6% | 2% | 1% | 17% | -6%
Cc1ccc(C(CC(=O)Nc2ccc(F)c(Cl)c2)N2Cc3ccccc3C2=O)cc1 (stereo not drawn) | · | · | · | 18% | · | ·
COc1ccc(NC(=O)c2nn(C)c3c2CS(=O)(=O)c2ccccc2-3)cc1Cl | · | · | · | -1% | · | ·
O=C(Nc1ccccc1-c1nnn(CC(=O)N2CCCc3ccccc32)n1)c1ccco1 | 81% | -10% | -13% | ? | ? | ?
CN(Cc1nc2ccccc2n1C)S(=O)(=O)c1ccc(F)cc1 | 4.7µM* | ? | 6% | -5% | 0% | 23%
Cc1cc(C)nc(/N=C(\N)Nc2ccc(S(=O)(=O)O)cc2)n1 | 15% | -22% | 20% | -5% | -1% | 6%
CC(C)CCNC(=O)C1CCN(S(=O)(=O)c2ccc3c(c2)CC(C)N3C(=O)C2CCC2)CC1 (stereo not drawn) | ? | 76% | -2% | -4% | -7% | 15µM*
COc1ccc(CN(C)C(=O)c2ccc3c(=O)n4c(nc3c2)CCC4)cc1 | ? | 184% | -15% | -6% | 5% | -2%
O=C(c1ccccc1)C(c1ccccc1)c1ccccc1 | ? | -16% | 32% | ? | -20% | ?
COc1ccc(N2CCN(C(CNC(=O)CC(C)C)c3ccc4c(c3)OCO4)CC2)cc1 (stereo not drawn) | · | · | · | 10% | · | ·
Cc1ccc(Cl)cc1NC(=O)CSC1=Nc2ccccc2C2=NC(Cc3ccccc3)C(=O)N12 (stereo not drawn) | · | · | · | 22% | · | ·
CCC(C(=O)Nc1cc(OC)ccc1OC)n1nc(-c2ccccc2)c2c(c1=O)CCCC2 (stereo not drawn) | · | · | · | -2% | · | ·
CCSc1ccc([C@@H]2[C@H]3C(=O)N(C)C(=O)[C@H]3[C@]3(C(=O)OC)CCCCN23)cc1 | ? | 183% | -16% | -6% | ? | 12µM*
SMILES | Pf growth 96h | AmpC no deterg | AMA1 RON2 block | AmpC detergent | HCV inhibitor | Pf growth 48h
O=C(CSc1ncn(-c2ccccc2)n1)N1CCc2ccccc21 | 10µM* | -24% | 11% | 0% | -5% | 21%
CC1CN(C(C)C)C(C)CC1OC(=O)c1ccccc1 (stereo not drawn) | -3% | -20% | 0% | ? | -3% | -9%
CCOc1ccc(NC(=O)NC(C)CC)cc1 (stereo not drawn) | 9.3µM* | 3% | 11% | -3% | -23% | 24%
Cc1nnc(NC(=O)c2cccc(S(=O)(=O)N3CCN(C)CC3)c2)s1 | 14% | -8% | -4% | -10% | 10% | -16%
Cc1ccc(NC(=O)CSCC(=O)Nc2cc(Cl)ccc2N2CCN(C)CC2)cc1 | ? | 74% | 69% | -12% | ? | 13µM*
Cc1noc(C)c1CN(C(=S)NC1CC2CCC1C2)c1ccccc1 (stereo not drawn) | -29% | 28% | -12% | -9% | -35% | 12µM*
O=C(Nc1ccc(S(=O)(=O)N2CCCC2)cc1)c1cccc(OC(F)F)c1 | ? | 32µM* | -13% | -18% | ? | ?
CC1CCN(C(=O)Cn2ncc3c4ccccc4n(Cc4ccc(Cl)cc4)c3c2=O)CC1 | · | · | · | 19% | · | ·
Cc1nn(CC(=O)NCCCN2CC(C)CC(C)C2)c(=O)c2cccn12 (stereo not drawn) | 10µM* | -16% | -6% | 0% | 23% | 26%
CC(C)(C)c1cc(C(=O)N/N=C/c2cc3c(cc2Br)OCO3)n[nH]1 | ? | -27% | 18% | 0% | 11µM* | ?
O=C(c1cc2ccccc2o1)N1CCN(c2cccc(Cl)c2)CC1 | 41% | -15% | 7% | -5% | 3% | -17%
COc1ccc(NC(=O)C2CCCN(c3nccc(C)n3)C2)cc1 (stereo not drawn) | 10µM* | -16% | -9% | 3% | -1% | -12%
COc1cc(C2c3c(-c4cc(C)ccc4O)n[nH]c3C(=O)N2CCCO)ccc1OCCC(C)C (stereo not drawn) | · | · | · | 12% | · | ·
OCCNc1c2ccccc2nc2ccccc12 | ? | -22% | 15% | -2% | ? | ?
